Data on seven compounds can be found in ChEMBL document CHEMBL1961873, “Compounds: GSK PKIS; Assays: Nanosyn kinase panel” (2012).

The test system of test [1] is Proto-oncogene tyrosine-protein kinase receptor Ret (Homo sapiens), P07949 [Y791F]. The settings on record: at 1 µM.
For test [2], the target named is Macrophage-stimulating protein receptor (Homo sapiens) (UniProt Q04912). The settings on record: at 0.1 µM.
Test [3] has the same target. The settings on record: at 1 µM.
Test [4] concerns the target Proto-oncogene tyrosine-protein kinase ROS (Homo sapiens) (UniProt P08922). The settings on record: at 0.1 µM.
For test [5] the target is unchanged. The conditions noted are these: at 1 µM.
In test [6] the target is Proto-oncogene tyrosine-protein kinase Src (Homo sapiens) (UniProt P12931). The settings on record: at 0.1 µM.
Chain of Proto-oncogene tyrosine-protein kinase Src (Homo sapiens) (P12931 2-536 limits assumed): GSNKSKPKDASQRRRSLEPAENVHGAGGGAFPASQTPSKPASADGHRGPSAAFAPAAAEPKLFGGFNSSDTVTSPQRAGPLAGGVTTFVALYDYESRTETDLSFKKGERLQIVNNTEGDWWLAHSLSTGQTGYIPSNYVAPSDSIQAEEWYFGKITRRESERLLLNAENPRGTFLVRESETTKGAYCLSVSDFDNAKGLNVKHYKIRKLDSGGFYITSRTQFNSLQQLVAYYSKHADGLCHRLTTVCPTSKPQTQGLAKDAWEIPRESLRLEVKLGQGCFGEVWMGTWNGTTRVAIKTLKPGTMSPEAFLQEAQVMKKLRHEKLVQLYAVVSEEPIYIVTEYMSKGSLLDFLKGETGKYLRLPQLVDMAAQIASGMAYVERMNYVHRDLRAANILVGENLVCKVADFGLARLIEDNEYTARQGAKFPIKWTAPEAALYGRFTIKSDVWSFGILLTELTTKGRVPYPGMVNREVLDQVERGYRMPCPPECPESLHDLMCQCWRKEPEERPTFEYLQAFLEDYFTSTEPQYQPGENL
The target is the same in test [7]. The settings on record: at 1 µM.
Test [8] has as its target Tyrosine-protein kinase Srms (Homo sapiens) (UniProt Q9H3Y6). The conditions noted are these: at 0.1 µM.
The target is the same in test [9]. The conditions noted are these: at 1 µM.
Test [10] deals with Tyrosine-protein kinase SYK (Homo sapiens) (UniProt P43405). The settings on record: at 0.1 µM.
The target is the same in test [11]. The conditions noted are these: at 1 µM.
In test [12] the target is T1, Tyrosine-protein kinase Tec (Homo sapiens) (UniProt P42680).
T1 sequence (whole entry): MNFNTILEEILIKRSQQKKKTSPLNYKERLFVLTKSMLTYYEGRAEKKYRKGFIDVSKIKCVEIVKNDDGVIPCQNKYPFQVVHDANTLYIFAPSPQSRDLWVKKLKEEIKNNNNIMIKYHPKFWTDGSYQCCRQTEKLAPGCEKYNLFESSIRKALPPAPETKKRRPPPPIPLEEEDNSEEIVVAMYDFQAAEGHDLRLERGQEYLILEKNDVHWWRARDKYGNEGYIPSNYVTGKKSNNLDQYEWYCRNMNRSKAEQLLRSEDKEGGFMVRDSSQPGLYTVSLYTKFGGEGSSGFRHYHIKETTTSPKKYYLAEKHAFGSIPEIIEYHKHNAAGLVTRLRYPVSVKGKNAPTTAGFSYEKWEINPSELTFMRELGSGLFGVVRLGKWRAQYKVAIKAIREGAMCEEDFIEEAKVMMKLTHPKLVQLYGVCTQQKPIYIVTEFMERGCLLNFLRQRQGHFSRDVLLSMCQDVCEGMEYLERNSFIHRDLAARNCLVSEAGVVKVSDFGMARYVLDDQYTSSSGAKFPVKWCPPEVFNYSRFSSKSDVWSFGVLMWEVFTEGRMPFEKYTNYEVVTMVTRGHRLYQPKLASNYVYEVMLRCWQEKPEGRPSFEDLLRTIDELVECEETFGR
The settings on record: at 0.1 µM.

Test [13] deals with T1, Tyrosine-protein kinase Tec (Homo sapiens). The settings on record: at 1 µM.
In test [14] the target is Angiopoietin-1 receptor (Homo sapiens) (UniProt Q02763). The settings on record: at 0.1 µM.
Chain of Angiopoietin-1 receptor (Homo sapiens) (Q02763 whole entry): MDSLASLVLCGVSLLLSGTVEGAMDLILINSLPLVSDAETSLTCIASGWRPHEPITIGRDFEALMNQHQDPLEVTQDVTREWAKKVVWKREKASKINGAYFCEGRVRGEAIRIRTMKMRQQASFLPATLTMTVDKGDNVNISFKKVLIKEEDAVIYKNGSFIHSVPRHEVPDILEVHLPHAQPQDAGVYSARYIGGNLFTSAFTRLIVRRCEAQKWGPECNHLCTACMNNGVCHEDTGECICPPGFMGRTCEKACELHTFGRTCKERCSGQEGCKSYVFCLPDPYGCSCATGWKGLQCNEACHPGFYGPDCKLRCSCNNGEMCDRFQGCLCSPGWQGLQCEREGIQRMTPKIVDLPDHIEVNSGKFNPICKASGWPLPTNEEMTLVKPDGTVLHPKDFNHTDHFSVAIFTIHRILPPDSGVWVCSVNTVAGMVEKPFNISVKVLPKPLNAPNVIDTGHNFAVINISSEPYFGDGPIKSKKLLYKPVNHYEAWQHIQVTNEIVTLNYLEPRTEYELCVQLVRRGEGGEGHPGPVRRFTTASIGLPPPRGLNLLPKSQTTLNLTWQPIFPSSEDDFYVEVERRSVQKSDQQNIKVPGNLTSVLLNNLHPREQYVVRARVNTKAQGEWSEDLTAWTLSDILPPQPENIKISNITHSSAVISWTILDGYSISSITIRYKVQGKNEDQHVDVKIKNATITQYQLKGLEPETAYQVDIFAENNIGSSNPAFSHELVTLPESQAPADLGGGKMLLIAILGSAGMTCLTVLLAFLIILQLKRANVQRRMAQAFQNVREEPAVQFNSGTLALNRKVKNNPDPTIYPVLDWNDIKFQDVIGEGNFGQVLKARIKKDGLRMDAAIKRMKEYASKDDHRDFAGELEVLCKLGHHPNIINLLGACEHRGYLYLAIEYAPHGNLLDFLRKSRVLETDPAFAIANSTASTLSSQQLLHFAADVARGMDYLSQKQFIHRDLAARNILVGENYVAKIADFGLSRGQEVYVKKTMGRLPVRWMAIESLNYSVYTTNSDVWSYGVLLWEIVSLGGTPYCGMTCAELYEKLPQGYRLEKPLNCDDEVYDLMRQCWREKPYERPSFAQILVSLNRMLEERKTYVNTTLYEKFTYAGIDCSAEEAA
For test [15] the target is unchanged. The settings on record: at 1 µM.
Test [16] deals with T2, Non-receptor tyrosine-protein kinase TNK1 (Homo sapiens) (UniProt Q13470).
T2 sequence (whole entry): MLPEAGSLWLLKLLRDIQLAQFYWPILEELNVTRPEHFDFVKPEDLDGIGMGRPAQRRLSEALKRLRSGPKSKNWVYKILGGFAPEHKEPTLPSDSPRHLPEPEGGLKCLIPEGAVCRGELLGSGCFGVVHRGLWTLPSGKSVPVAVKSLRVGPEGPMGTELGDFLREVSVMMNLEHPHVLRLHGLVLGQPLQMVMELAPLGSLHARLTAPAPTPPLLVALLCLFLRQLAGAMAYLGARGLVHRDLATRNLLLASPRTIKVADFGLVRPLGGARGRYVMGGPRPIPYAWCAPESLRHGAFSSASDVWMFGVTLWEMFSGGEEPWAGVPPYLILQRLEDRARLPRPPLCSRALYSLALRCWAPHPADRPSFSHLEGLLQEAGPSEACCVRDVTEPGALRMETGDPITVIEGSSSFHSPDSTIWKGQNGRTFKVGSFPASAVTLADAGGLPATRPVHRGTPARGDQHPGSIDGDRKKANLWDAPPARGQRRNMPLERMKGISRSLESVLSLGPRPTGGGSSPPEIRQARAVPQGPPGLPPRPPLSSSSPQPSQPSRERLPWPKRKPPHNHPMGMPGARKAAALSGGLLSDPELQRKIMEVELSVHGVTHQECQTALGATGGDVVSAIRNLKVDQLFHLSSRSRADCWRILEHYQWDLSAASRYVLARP
The conditions noted are these: at 0.1 µM.

For test [17], the target named is T2, Non-receptor tyrosine-protein kinase TNK1 (Homo sapiens). The settings on record: at 1 µM.
In test [18] the target is Activated CDC42 kinase 1 (Homo sapiens) (UniProt Q07912). The settings on record: at 0.1 µM.
Chain of Activated CDC42 kinase 1 (Homo sapiens) (Q07912 whole entry, looked up): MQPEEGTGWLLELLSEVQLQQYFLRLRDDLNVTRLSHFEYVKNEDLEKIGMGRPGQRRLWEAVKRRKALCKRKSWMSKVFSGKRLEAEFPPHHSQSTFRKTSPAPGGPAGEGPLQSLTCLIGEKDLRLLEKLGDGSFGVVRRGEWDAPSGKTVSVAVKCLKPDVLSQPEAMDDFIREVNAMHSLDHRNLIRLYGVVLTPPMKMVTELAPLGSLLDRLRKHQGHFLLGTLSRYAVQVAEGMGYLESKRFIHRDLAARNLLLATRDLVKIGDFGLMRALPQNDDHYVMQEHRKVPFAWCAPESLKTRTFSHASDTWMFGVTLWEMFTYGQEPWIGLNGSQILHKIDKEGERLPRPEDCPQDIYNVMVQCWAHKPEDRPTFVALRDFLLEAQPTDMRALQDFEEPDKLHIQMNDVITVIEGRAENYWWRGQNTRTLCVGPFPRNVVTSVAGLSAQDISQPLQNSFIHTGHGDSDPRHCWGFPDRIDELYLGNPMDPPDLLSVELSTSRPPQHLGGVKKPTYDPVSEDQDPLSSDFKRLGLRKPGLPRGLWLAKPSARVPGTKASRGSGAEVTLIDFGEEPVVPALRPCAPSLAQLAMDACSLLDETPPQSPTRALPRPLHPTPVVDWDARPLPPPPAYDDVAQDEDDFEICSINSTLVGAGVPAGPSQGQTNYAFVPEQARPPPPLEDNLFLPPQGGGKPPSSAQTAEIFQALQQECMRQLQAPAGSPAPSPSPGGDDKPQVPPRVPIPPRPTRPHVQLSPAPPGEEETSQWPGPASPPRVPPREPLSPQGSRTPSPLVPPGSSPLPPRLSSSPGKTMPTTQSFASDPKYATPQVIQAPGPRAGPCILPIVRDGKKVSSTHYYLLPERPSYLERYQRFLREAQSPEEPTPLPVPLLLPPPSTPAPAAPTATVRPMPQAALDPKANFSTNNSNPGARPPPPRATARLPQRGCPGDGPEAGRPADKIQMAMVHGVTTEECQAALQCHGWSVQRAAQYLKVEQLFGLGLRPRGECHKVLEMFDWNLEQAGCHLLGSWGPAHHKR
Test [19] has the same target. The conditions noted are these: at 1 µM.
Test [20] has as its target High affinity nerve growth factor receptor (Homo sapiens) (UniProt P04629). The conditions noted are these: at 0.1 µM.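 Further: each value is a mean of replicate percent inhibition readings against TRKA kinase.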

Structures are written as SMILES.

Chain of Tyrosine-protein kinase Srms (Homo sapiens) (Q9H3Y6 whole entry): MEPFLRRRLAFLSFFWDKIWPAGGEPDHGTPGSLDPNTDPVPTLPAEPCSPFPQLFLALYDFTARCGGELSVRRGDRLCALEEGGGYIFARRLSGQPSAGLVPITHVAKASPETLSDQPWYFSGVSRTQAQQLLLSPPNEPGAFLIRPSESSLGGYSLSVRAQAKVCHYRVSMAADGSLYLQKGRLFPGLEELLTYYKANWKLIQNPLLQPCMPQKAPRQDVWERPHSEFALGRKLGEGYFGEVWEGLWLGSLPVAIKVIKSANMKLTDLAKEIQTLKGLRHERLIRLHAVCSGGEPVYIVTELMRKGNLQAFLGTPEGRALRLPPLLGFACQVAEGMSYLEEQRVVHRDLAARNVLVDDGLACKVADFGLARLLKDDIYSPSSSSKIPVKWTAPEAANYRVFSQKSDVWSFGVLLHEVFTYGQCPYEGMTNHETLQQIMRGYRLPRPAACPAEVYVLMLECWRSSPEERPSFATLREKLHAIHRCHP
Chain of Proto-oncogene tyrosine-protein kinase receptor Ret (Homo sapiens), P07949 [Y791F] (P07949 whole entry Y791F): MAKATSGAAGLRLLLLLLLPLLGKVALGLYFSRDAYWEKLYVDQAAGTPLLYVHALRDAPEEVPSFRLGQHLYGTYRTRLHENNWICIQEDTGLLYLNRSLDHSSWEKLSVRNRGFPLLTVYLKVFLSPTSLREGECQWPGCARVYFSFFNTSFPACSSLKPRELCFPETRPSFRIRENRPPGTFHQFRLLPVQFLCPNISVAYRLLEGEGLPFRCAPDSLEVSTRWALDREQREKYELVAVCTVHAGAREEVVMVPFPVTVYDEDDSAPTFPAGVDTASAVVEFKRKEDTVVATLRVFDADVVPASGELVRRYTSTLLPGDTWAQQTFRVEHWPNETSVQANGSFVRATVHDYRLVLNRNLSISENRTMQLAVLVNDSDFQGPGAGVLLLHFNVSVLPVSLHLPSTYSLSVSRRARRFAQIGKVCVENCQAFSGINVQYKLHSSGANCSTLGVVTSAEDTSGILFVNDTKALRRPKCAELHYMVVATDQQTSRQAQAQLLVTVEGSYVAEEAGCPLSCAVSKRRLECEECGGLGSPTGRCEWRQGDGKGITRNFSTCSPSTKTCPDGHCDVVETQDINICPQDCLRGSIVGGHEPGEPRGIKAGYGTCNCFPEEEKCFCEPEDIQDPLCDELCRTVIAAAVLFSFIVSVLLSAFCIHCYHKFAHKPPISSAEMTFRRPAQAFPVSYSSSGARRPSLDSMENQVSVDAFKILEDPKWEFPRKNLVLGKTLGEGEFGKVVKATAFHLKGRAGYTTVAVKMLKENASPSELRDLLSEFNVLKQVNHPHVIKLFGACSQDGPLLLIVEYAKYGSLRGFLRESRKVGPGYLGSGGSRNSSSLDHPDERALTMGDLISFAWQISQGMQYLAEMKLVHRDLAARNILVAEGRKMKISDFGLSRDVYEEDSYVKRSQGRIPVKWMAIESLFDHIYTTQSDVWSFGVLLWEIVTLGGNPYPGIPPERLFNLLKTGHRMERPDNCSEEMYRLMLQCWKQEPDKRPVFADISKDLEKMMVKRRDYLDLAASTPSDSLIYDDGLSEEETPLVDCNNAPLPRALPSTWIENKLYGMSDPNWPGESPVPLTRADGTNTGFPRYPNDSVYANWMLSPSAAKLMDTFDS
Chain of High affinity nerve growth factor receptor (Homo sapiens) (P04629 33-796 limits assumed): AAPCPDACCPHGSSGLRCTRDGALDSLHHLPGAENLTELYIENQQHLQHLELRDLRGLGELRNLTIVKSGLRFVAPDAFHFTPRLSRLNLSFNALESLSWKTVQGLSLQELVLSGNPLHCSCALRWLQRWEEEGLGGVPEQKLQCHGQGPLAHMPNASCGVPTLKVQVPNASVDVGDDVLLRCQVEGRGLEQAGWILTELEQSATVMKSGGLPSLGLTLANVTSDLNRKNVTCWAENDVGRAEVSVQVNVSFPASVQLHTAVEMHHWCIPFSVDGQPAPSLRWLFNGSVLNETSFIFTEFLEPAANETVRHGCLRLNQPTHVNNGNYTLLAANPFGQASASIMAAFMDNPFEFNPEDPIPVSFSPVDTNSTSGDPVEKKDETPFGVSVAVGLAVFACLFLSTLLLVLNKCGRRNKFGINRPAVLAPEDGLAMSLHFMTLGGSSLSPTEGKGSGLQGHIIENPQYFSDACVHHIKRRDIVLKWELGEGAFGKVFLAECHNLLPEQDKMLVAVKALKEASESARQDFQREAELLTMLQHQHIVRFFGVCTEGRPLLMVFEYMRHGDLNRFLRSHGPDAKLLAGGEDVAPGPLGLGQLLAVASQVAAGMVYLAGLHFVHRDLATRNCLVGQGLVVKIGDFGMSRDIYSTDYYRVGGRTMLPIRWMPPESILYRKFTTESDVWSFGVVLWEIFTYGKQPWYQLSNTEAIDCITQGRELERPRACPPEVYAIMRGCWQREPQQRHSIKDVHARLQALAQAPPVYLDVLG

Take `CCOc1ccc2c(-c3ccnc(Nc4cc(OC)cc(C(F)(F)F)c4)n3)cnn2n1`: the inhibition (as a rule, the change of the read-out against control, counted positive when it falls) is 5.26% in test [1]; 8% in test [2]; 7.47% in test [3]; 4.18% in test [4]; 20.7% in [5]; -3.54% in test [6]. For the same compound, the inhibition in test [7] is 16.3%; in test [8], 2.39%; in test [9] it was 4.4%; in [10], -3.45%; in test [11] it was -0.62%; in test [12], 2.25%. Moreover, the inhibition came to 7.24% in test [13]; 7.37% in test [14]; 13.5% in test [15]; 2.46% in [16]; 12.4% in test [17]; 0.16% in [18]. Further, the inhibition came to 1.19% in test [19] and 0.62% in test [20].

With `COc1c(C(N)=O)cc(-c2ccc(Cl)cc2)cc1-c1ccc(S(N)(=O)=O)cc1`, the inhibition in test [1] was 7.43%; in test [2], 6.88%; in test [3] it was 6.97%; in test [4], 12.2%; in test [5] it was 14.6%; in test [6] it was 10.9%. Besides, the inhibition is 14.6% in test [7]; -1.8% in test [8]; -2.15% in test [9]; 1.78% in test [10]; 4.05% in test [11]; 7.49% in test [12]. In addition, the inhibition in [13] worked out at 3.79%; in test [14], 5.29%; in [15] it was 7.54%; in test [16] it was 2.66%; in test [17], 3.9%; in test [18], 1.22%. Further, the inhibition in test [19] was 3.03%; in [20], 4.76%.

Take `COc1cccc(Nc2nccc(-c3cnn4ncccc34)n2)c1`: the inhibition in test [1] was determined as 24%; in [2], 6.23%; in test [3], 15.1%; in test [4] it was 38.2%; in test [5], 71.1%; in test [6], 7.33%. For the same compound, the inhibition in [7] is 41.6%; in test [8], 1.25%; in test [9] it was -1.9%; in [10], -0.98%; in test [11] it was 34.2%; in [12] it was 4.27%. Besides, the inhibition turned out to be 25.1% in test [13]; 5.94% in test [14]; 21.3% in test [15]; 15.3% in test [16]; 65.9% in test [17]; 1.79% in test [18]. Besides, the results for the inhibition in test [19] and in test [20] were 21.7% and 4.75%, respectively.

For the compound `CS(=O)(=O)CCNCc1ccc(-c2ccc3ncnc(Nc4ccc(OCc5ccccc5)cc4)c3c2)o1`, the inhibition in [1] was found to be 9.58%; in test [2] it was 2.59%; in test [3] it was 3.8%; in test [4] it was 1.11%; in test [5], 8.89%; in [6], 9.13%. For the same compound, the inhibition was 12.5% in test [7]; -0.68% in test [8]; 2.59% in test [9]; 1.7% in test [10]; -0.71% in [11]; 1.49% in [12]. The inhibition in [13] turned out to be 7.43%; in test [14] it was 1.24%; in test [15], 4.15%; in test [16], 3.51%; in [17] it was 16.6%; in [18] it was 1.73%. Besides, the results for the inhibition in test [19] and in test [20] were 2.69% and 1.91%, respectively.

As to `CS(=O)(=O)CCNCc1ccc(-c2ccc3ncnc(Nc4ccc(OCc5cccc(C(F)(F)F)c5)cc4)c3c2)o1`, the inhibition in test [1] is 6.5%; in test [2], -1.41%; in test [3] it was 3.05%; in test [4] it was 6.2%; in [5], 8.72%; in test [6], 9.03%. The inhibition in [7] is 15.8%; in [8], -3.48%; in [9], -3.22%; in test [10], -1.19%; in [11], -0.03%; in test [12], 6.62%. For the same compound, the inhibition in [13] is 4.52%; in [14], 3.37%; in test [15], 4.84%; in test [16], 0.64%; in test [17], 5.33%; in test [18] it was 0.49%. Also, the inhibition in [19] was determined as 0.96%; in test [20], 2.16%.

Consider `CN1CCC(n2cnc(-c3ccc(F)cc3)c2-c2ccnc(NCCO)n2)CC1`, for which the inhibition in [1] was 15.2%; in test [2] it was -0.99%; in test [3], -1.06%; in test [4] it was 6.65%; in test [5], 2.72%; in test [6], 2.31%. The inhibition in test [7] is 7.94%; in test [8], -0.64%; in test [9], -0.42%; in [10], -2.08%; in test [11] it was -1.12%; in test [12], 6.05%. In addition, the inhibition worked out at 5.09% in test [13]; 1.8% in [14]; 3.36% in test [15]; 4.89% in test [16]; 10.8% in test [17]; 1.7% in [18]. In addition, the inhibition in [19] came out at 2.83%; in test [20], 2.11%.

As to `Cc1cc(O)cc(C)c1/C=C/c1cncc(C(=O)OC(C)(C)C)c1`, the inhibition in test [1] was determined as 12.1%; in [2], 8.51%; in [3] it was 8.66%; in test [4], 6.94%; in test [5], 10.4%; in [6], 14.1%. For the same compound, the inhibition in test [7] is 58.6%; in test [8] it was 10.2%; in test [9], 43.4%; in [10], -0.49%; in [11], 0.64%; in [12] it was 5.96%. Moreover, the inhibition in test [13] worked out at 30.2%; in [14], 2.09%; in [15] it was 3.67%; in test [16], 2.08%; in test [17] it was 15.7%; in test [18] it was 1.33%. In addition, the figures for the inhibition in test [19] and in test [20] were 4.9% and 3.36%, respectively.
